Shown are actives, neighbours in structure and some others; about 2.3% of the full set was active somewhere.
M1 PAM = positive allosteric modulators of human M1 muscarinic receptor; activation, % at 3 µM; CHO-K1 hM1, Fluo-8 calcium fluorescence, ACh EC20; 0% = ACh EC20, 100% = maximal ACh; 360,000 compounds, 0.088% hits; P11229; AID 588819; in the data active = activation above about 19%, passing the limit was not always enough
Target sequence (P11229 whole entry, looked up): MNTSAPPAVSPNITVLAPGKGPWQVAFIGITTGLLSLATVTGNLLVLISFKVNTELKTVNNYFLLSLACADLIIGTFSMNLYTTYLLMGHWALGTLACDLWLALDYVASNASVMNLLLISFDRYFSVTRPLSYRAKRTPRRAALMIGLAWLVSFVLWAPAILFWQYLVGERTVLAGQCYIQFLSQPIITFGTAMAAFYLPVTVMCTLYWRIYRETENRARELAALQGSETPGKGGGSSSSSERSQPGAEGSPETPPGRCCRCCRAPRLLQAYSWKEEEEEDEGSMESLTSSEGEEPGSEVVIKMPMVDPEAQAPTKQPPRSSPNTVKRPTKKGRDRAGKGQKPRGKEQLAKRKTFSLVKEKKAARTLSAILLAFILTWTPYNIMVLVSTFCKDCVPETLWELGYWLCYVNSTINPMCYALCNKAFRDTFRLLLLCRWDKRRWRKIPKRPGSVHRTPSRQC
CHO-K1 Ca ag = nonselective activator or artifact in parental CHO-K1 cells | activation, % at 3 µM | Fluo-8 calcium fluorescence; scaled to maximal ATP response, vehicle zero | 360,000 compounds, 0.48% hits; in the data active = activation above about 15%;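 also: untransfected CHO-K1 host cells lacking M1 receptor as counterscreen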
CHO-K1 Ca antag = counter-screen for M1 antagonists: effect in parental CHO-K1 cells. ATP-induced calcium, Fluo-8 fluorescence. inhibition, % at 3 µM. 360,000 compounds, 0.6% hits. AID 602250;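 active = inhibition above a per-plate cutoff, the plate's mean sample inhibition plus 3 SD, cut at about 24% in these data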
M1 ag = agonists of human M1 muscarinic receptor; P11229; CHO-K1 hM1, Fluo-8 calcium fluorescence, agonist mode; 0% DMSO, 100% acetylcholine EC100; activation, % at 3 µM; 360,000 compounds, 0.33% hits;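 active = activation above the run's mean compound activation plus 3 SD, cut at about 16% in these data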;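 also: peak over basal fluorescence ratio within a 140 s kinetic read after compound addition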
M1 PAM parental = nonselective activator or artifact in parental CHO-K1 calcium assay. 360,000 compounds, 0.02% hits. activation, % at 3 µM. ATP EC20, Fluo-8 calcium fluorescence; 0% at ATP EC20, 100% at ATP max. AID 602247;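 active = activation above the run cutoff, the mean activation of all test compounds plus 3 SD, cut at about 40% in these data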;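 also: peak over basal fluorescence ratio in a 140 s read after ATP addition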
CHRM1 antagonist = human CHRM1 antagonism | P11229 | CHO-K1 hM1, Fluo-8 calcium fluorescence, ACh EC80 antagonist | inhibition, % at 3 µM | 360,000 compounds, 1.3% hits;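 active = percent inhibition above its own plate's cutoff, namely the mean of that plate's compound wells plus 3 SD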;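 also: peak over basal fluorescence ratio during 140 s after agonist addition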
A number is an active result; 0 = inactive.

SMILES	M1 PAM	CHO-K1 Ca ag	CHO-K1 Ca antag	M1 ag	M1 PAM parental	CHRM1 antagonist
CC(=O)c1cccc(NC(=O)C(C)OC(=O)CCN=C2NS(=O)(=O)c3ccccc32)c1 (centres undefined)	0	0	0	0	0	0
CCOc1ccccc1CN1CCN(CC2=Cc3cc(OC)ccc3OC2)CC1CCO (centres undefined)	0	0	0	0	0	34.4
COc1ccc(NC(=O)CCc2nnc3ccc(NCc4ccco4)nn23)cc1	25.5	0	0	0	0	0
O=C(CCc1nc2ccccc2c(=O)[nH]1)Nc1nnc(SCc2ccccc2F)s1	0	0	0	0	0	49
COc1ccc(C(=O)NC(CCSC)C(=O)N2CCCCCC2)cc1 (centres undefined)	0	0	0	0	0	0
CN(C)C(CNC(=O)c1ccc(NC(=O)c2cccs2)cc1)c1ccccc1 (centres undefined)	0	0	0	0	0	0
CCC1Oc2ccc(C)cc2N(CC(=O)N(Cc2ccc(C)o2)C2CC(C)(C)NC(C)(C)C2)C1=O (centres undefined)	0	0	0	0	0	29.2
N#CC1=C(N2CCCCC2)c2cc3c(n2C1=O)CCCC3	0	0	0	0	0	35
Fc1ccccc1CN1CCCN(C(=S)Nc2cccc(Cl)c2)C1	0	0	0	0	0	29
CC(C)C(N)c1csc(Nc2ccc(C(=O)c3ccccc3)cc2)n1 (centres undefined)	0	0	0	0	0	0
CCN(CC(=O)Nc1c(F)cccc1F)C(=O)CSC(=S)N1CCCC1	0	0	0	0	0	0
Cc1ccc(NC(=O)C2(c3ccccc3)CCOCC2)cc1	0	0	0	0	0	0
CCN(Cc1ccc(OC)c(F)c1)C(=O)/C=C/c1ccc(S(=O)(=O)N2CCOCC2)cc1	0	0	0	0	0	0
CN(C)c1ccc(/C=C/c2ccc3c4ccccc4ccc3[n+]2-c2ccccc2)cc1	0	16	41	0	0	64
O=C(O)CSCC(=O)N1CCN(Cc2ccc3c(c2)OCO3)CC1	0	0	0	0	0	0
COc1cc(/C=N/NC(=O)c2ccc(CN3C(=O)c4cccc5cccc3c45)cc2)cc(OC)c1O	0	15	0	0	0	0
CCOC(=O)c1[nH]c2ccccc2c1CCCN1C(=O)c2ccccc2C1=O	0	0	0	0	0	89.0
COc1ccc(Cl)cc1Cn1c(C)c(C(=O)NCc2cccc(C(F)(F)F)c2)sc1=O	0	0	24	0	0	0
COc1ccc(NC(=O)c2ccc(=O)[nH]c2)cc1S(=O)(=O)N1CCOCC1	0	0	0	0	0	0
C=CCN1C(=O)c2ccc(C(=O)N(C)CC(=O)Nc3ccc(Br)cc3C)cc2C1=O	0	0	0	0	0	0
Cc1ccc(NS(=O)(=O)c2ccc(C(=O)NCc3ccccn3)cc2)cc1	0	19	0	28	0	0
Cc1[nH]c(=O)[nH]c(=O)c1C=CC(=O)NC(CO)CS(=O)Cc1ccccc1 (centres undefined)	0	0	0	0	0	0
CC(C)CSC1=NSC2=NC(=O)/C(=C\c3ccccc3)C(=N)N12	0	0	0	0	0	0
Cc1ccc(S(=O)(=O)N(CC(=O)N/N=C/c2cccc(Cl)c2)c2cccc3cccnc23)cc1	0	0	24	0	0	0
COc1nc(-c2ccccc2)ccc1-c1noc(C)n1	0	0	28	0	0	0
SMILES	M1 PAM	CHO-K1 Ca ag	CHO-K1 Ca antag	M1 ag	M1 PAM parental	CHRM1 antagonist
CCOc1cccc2cc(C(=O)NCc3cccnc3)c(=O)oc12	0	0	0	0	0	0
Cc1ccc([C@H]2N[C@]3(CCCN(Cc4ccc(C(F)(F)F)cc4)C3=O)[C@H]3C(=O)N(C)C(=O)[C@@H]23)cc1	0	0	0	0	0	0
C=CCn1c(C)c(C(C)=O)c(N2CCCC2)nc1=S	0	0	0	0	0	98
COc1ccc(C(=O)N(C)Cc2cnn(Cc3ccccc3)c2)cc1S(=O)(=O)N1CCOCC1	0	0	0	0	0	0
O=C1c2cc(Cl)ccc2-c2c(O)cc(Cl)cc21	0	0	0	0	0	35.7
Cc1c(NC(=S)NC(=O)Cc2ccccc2)cccc1C(=O)O	0	0	0	0	0	0
Cc1csc2ncnc(N3CCN(C(=S)Nc4ccc(C(F)(F)F)cc4)CC3)c12	0	0	0	0	0	43
COc1ccc(C=NNC(=O)c2cc(C)oc2C)cc1O	0	0	0	0	0	0
Cc1ccc(S(=O)(=O)Nc2cccc(C(=O)NCC(c3ccco3)N(C)C)c2)cc1F (centres undefined)	0	0	0	0	0	43.1
CNc1cccc(-c2cc(OC)ccc2OC)n1	0	0	0	0	0	42
COc1ccc(C)cc1NC(=O)CSc1nnc2ccc(-c3ccncc3)nn12	0	0	0	0	0	28
CN(C)C(CNC(=O)c1ccc(C2SCCS2)cc1)c1ccccc1 (centres undefined)	0	0	0	0	0	37.6
COc1cc(/C=C(\C#N)c2nc3ccc(C)cc3[nH]2)c([N+](=O)[O-])cc1OC	0	0	0	0	0	0
Cc1ccc(CS(=O)Cc2ccc(C(=O)NCc3ccccc3Cl)o2)cc1 (centres undefined)	0	0	0	0	0	39.4
COc1cccc(C2c3[nH]c4ccccc4c3CCN2Cc2cnc(C)s2)c1OC (centres undefined)	0	0	0	0	0	35.4
O=c1[nH]c2ccc(N/C(=N/S(=O)(=O)c3ccccc3)c3ccccc3)cc2[nH]1	0	0	27	0	0	0
C#CC[N+](C)(C)CCCCCCCCC	0	0	0	0	0	0
O=C(COC(=O)c1ccc(S(=O)(=O)N2CCCC2)cc1)Nc1cccc(Br)c1	0	0	0	0	0	29
Cc1ccc(CN2C(=O)C(CC(C)C)Nc3ncnc(N4CCN(c5ccccn5)CC4)c32)cc1 (centres undefined)	0	0	0	0	0	34
O=C(CSc1nnc(Cn2nnc3ccccc32)o1)N(Cc1ccc(F)cc1)c1ccccc1	0	0	25	0	0	0
CN(C)C(CNC(=O)CCc1c[nH]c2ccccc12)c1ccccc1 (centres undefined)	0	0	0	0	0	0
O=S1(=O)c2ccc(Br)cc2N2CCC[C@@H]2CN1Cc1ccc(Cl)cc1	0	0	0	0	0	24
CCOC(=O)C1CCCN(C(=O)CCn2nc(-c3ccccc3)ccc2=O)C1 (centres undefined)	0	0	24	0	0	0
CCOC(=O)C1=C[C@@H](CC)N(S(=O)(=O)c2ccc([N+](=O)[O-])cc2)[C@H]1c1ccccc1	0	0	0	0	0	0
COc1cc2c(cc1OC)CN(C(=O)C1CCC(=O)N(CCCN3CCOCC3)C1)CC2 (centres undefined)	0	0	0	0	0	0

Screening data: PubChem BioAssay, The Scripps Research Institute Molecular Screening Center
